From the supplement of paper PMC6897291 come the findings set out here.

For this assay, the system named is RIVA. Put plainly: growth inhibition by drug alone (1 - RLU/untreated control) (fraction); higher = stronger inhibition. To be noted: 177Lu-lilotomab satetraxetan 0 ug/ml. As for the experimental part:
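RIVA (RI-1) ABC-DLBCL cells were pretreated or not for 18 h with 0.5 ug/ml 177Lu-lilotomab satetraxetan (600 MBq/mg), washed and seeded (3000 cells/well) on 384-well plates pre-printed with the Selleck Cambridge Cancer Compound library. Viability was read by RealTime-Glo luminescence on days 3-6 after seeding. Effect = 1 - RLU/mean RLU of the 48 untreated no-drug control wells per plate; Bliss score = (M-E)/(1-Fa).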

Take `O=P1(N(CCCl)CCCl)NCCCO1` (stereo not given) [Cyclophosphamide monohydrate]: the “growth inhibition by drug alone” value is -0.165 (10 nM, time (day): 3); -0.182 (10 nM, time (day): 4); -0.227 (10 nM, time (day): 5); -0.326 (10 nM, time (day): 6); 0.0466 (100 nM, time (day): 3); -0.0413 (100 nM, time (day): 4). Further, the “growth inhibition by drug alone” value (100 nM, time (day): 5) was -0.0801 and the “growth inhibition by drug alone” value (100 nM, time (day): 6) was -0.114.

In the case of `C=C1C[C@@H]2[C@H](CC[C@]3(C)C(=O)CC[C@@H]23)[C@@]2(C)C=CC(=O)C=C12` [Exemestane], the “growth inhibition by drug alone” value by setting is: (10 nM, time (day): 3) 0.0187; (10 nM, time (day): 4) 0.00346; (10 nM, time (day): 5) -0.0171; (10 nM, time (day): 6) -0.272; (100 nM, time (day): 3) -0.247; (100 nM, time (day): 4) -0.223. Moreover, the “growth inhibition by drug alone” value runs as follows: (100 nM, time (day): 5) -0.21; (100 nM, time (day): 6) -0.228.

Take `CC(C)[C@]12O[C@H]1[C@@H]1O[C@]13[C@]1(O[C@H]1C[C@H]1C4=C(CC[C@@]13C)C(=O)OC4)[C@@H]2O` [Triptolide]: the “growth inhibition by drug alone” value (10 nM, time (day): 3) came to 0.376; the “growth inhibition by drug alone” value (10 nM, time (day): 4) was found to be 0.671; the “growth inhibition by drug alone” value (10 nM, time (day): 5) worked out at 0.753; the “growth inhibition by drug alone” value (10 nM, time (day): 6) worked out at 0.792; the “growth inhibition by drug alone” value (100 nM, time (day): 3) worked out at 0.907; the “growth inhibition by drug alone” value (100 nM, time (day): 4) worked out at 0.934. The “growth inhibition by drug alone” value is 0.957 (100 nM, time (day): 5) and 0.967 (100 nM, time (day): 6).

As for `CN(C)CCN(C)CCc1ccc(Cl)c(Cl)c1`, the “growth inhibition by drug alone” value reads like this: (10 nM, time (day): 3) -0.216; (10 nM, time (day): 4) -0.209; (10 nM, time (day): 5) -0.338; (10 nM, time (day): 6) -0.472; (100 nM, time (day): 3) -0.276; (100 nM, time (day): 4) -0.227. Further, the “growth inhibition by drug alone” value is, setting by setting: (100 nM, time (day): 5) -0.333; (100 nM, time (day): 6) -0.453.

For `CC(=O)Nc1ccc(OC[C@](C)(O)C(=O)Nc2ccc([N+](=O)[O-])c(C(F)(F)F)c2)cc1` [Andarine (GTX-007)], the “growth inhibition by drug alone” value runs as follows: (10 nM, time (day): 3) 0.017; (10 nM, time (day): 4) -0.0064; (10 nM, time (day): 5) -0.271; (10 nM, time (day): 6) -0.322; (100 nM, time (day): 3) -0.229; (100 nM, time (day): 4) -0.219. The “growth inhibition by drug alone” value was -0.21 (100 nM, time (day): 5) and -0.215 (100 nM, time (day): 6).
